Compound activity (PubChem)
CYP2C9 activ – increases human cytochrome P450 2C9 activity; AID 1024; recombinant CYP2C9, luciferin-H conversion, luminescence; active compounds read high; factor 1 = untreated enzyme, 0 = blocked; P11712; activation factor at 5 µM; 96,000 compounds, 1.4% hits;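 active = activation factor of 2 or more for CYP2C9 at a 5 µM dose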
CD11b adhes enh – enhancers of human CD11b/CD18 binding to fibrinogen; P05107+P11215; K562 CD11b/CD18 adhesion to fibrinogen, ATPlite luminescence; activation, % at 10 µM; 93,000 compounds, 0.07% hits;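 active = 10 µM primary screen giving 50% or more activity, confirmed by 40% or more on retest at that dose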
Target sequence (P05107 whole entry, looked up, other chains not shown): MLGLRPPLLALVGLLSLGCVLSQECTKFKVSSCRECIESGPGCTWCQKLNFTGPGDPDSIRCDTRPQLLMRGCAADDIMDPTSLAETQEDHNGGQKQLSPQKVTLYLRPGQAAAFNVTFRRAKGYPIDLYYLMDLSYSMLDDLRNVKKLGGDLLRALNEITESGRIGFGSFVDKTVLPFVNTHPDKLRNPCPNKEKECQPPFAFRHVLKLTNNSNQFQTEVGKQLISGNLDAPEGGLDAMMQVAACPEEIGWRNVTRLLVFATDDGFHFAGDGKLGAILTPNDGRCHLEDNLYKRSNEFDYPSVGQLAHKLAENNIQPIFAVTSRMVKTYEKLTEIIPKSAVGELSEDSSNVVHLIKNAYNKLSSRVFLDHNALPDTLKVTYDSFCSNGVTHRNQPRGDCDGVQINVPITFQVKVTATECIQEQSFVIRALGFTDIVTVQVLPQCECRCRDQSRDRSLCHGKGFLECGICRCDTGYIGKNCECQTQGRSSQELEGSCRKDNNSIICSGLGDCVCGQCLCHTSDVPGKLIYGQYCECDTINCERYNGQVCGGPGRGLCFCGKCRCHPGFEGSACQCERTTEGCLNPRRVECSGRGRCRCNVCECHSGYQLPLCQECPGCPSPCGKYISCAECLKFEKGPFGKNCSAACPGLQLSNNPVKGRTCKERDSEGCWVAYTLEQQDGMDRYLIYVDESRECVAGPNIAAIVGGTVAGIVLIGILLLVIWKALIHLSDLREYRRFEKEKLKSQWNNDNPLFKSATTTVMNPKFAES
CYP2C19 activ – activators of human cytochrome P450 2C19; P33261; recombinant CYP2C19, luciferin-H EGE luminescence; active compounds read high; 0 = fully inhibited enzyme, 1 = untreated enzyme; activation factor at 5 µM; 96,000 tested, under 10 active; AID 1025;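 active = activation factor of at least 2 at 5 µM in the primary screen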
CYP2C9 inh – blocks human cytochrome P450 2C9; P11712; CYP2C9 Supersomes, luciferin-H conversion, luminescence; inhibition, % at 5 µM; 96,000 compounds, 20% hits; AID 777;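 active = blocking of liver enzyme CYP2C9 beyond about 50% at 5 µM, limit read from the data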
CD11b adhes inh – CD11b/CD18-fibrinogen binding inhibition; 93,000 compounds, 0.54% hits; P05107+P11215; K562 CD11b/CD18 adhesion to fibrinogen, ATPlite luminescence; Mn2+ added to activate the integrin; inhibition, % at 10 µM;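 active = primary inhibition of 50% or more at 10 µM, then 40% or more on retest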
CYP2C19 inh – human CYP2C19 inhibition. CYP2C19 Supersomes, luciferin-H EGE luminescence, 30 min. inhibition, % at 5 µM. AID 778. 96,000 compounds, 21% hits. P33261;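 active = CYP2C19 inhibition above a set limit at 5 µM in the primary screen, cut at about 50% in these data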
A number is an active result; – = inactive; · = no result shown. Shown are actives, neighbours in structure and some others; about 28% of the full set was active somewhere.

SMILES	CYP2C9 activ	CD11b adhes enh	CYP2C19 activ	CYP2C9 inh	CD11b adhes inh	CYP2C19 inh
Cc1ccccc1OC1C(=O)N(Cc2ccc3c(c2)OCO3)C1c1sccc1C (stereo not drawn)	–	·	–	82	·	74
Cc1cc(C(=O)Nc2ccccc2)oc1C	–	·	–	–	·	–
O=C(COC(=O)c1oc2ccccc2c1COc1ccccc1)NCCN1C(=O)CSC1=O	·	–	·	·	–	·
COc1ccccc1NC(=O)N1CCCC1C(=O)NC12CC3CC(CC(C3)C1)C2 (stereo not drawn)	–	–	–	–	–	–
Cc1ccsc1C(C(=O)NC1CCCCC1)N(C(=O)c1csnn1)C1CC1 (stereo not drawn)	–	–	–	–	–	64
CS(=O)(=O)N(CC(=O)N1CCC(C(N)=O)CC1)c1ccc(Oc2ccccc2)cc1	–	–	–	–	–	–
O=C(O)CN=C(NS(=O)(=O)c1ccccc1)c1ccccc1	–	–	–	–	–	–
CCOc1ccc(N2CC(C(=O)Nc3ccccc3F)CC2=O)cc1 (stereo not drawn)	–	–	–	67.8	–	–
O=C(COc1cccc(OC(F)F)c1)Nc1ccc(SC(F)F)cc1	–	–	–	–	–	81
CCOC(=O)C1=C(C)S/C(=C\N(C)C)C1=O	–	–	–	–	–	–
COC(=O)c1cc(C(=O)OCC(=O)Nc2ccccc2OC(F)F)cc([N+](=O)[O-])c1	·	–	·	·	–	·
COc1ccc(S(=O)(=O)NCCC(=O)NCc2ccc(F)cc2)cc1	2.8	–	–	–	–	–
COc1ccc(N(CC(=O)NCc2ccco2)S(=O)(=O)c2ccc(OC)c(OC)c2)cc1	–	–	–	–	–	100
S=C(NCCSCc1ccc(Cl)cc1)Nc1ccccc1	–	–	–	52	–	51
CCOC(=O)N1CCN(C(=O)c2ccc(CS(=O)(=O)c3c(Cl)cccc3Cl)o2)CC1	–	–	–	–	–	–
Cc1noc(/C=C/c2ccco2)c1S(=O)(=O)N1CCC(C(=O)N(C)Cc2ccccc2)CC1	–	–	–	76	–	–
O=C(c1cccnc1)N1CCN(Cc2ccc3c(c2)OCO3)CC1	–	–	–	–	–	–
CCN1CCN(c2nc3ccccc3nc2C(C#N)S(=O)(=O)c2ccc(C)cc2)CC1 (stereo not drawn)	–	–	–	–	–	–
CC(=O)N1CCN(c2ccccc2NC(=O)COc2ccc(Cl)cc2Cl)CC1	–	–	–	–	–	78
c1ccc2c(c1)CCN(c1ncnc3nc[nH]c13)C2	–	–	–	–	–	–
Cc1ccccc1Nc1nc(N)nc(COC(=O)C(NC(=O)c2ccco2)C(C)C)n1 (stereo not drawn)	–	–	–	59	–	–
CCOc1ncccc1C(=O)OCC(=O)Nc1c(C)cccc1C	–	–	–	–	–	52
CCN(CC)c1nc(N)nc(N(c2ccccc2)c2ccccc2)n1	–	–	–	–	–	–
Cc1ccc(C(C(=O)NCc2ccco2)N(C(=O)CNC(=O)c2cccs2)c2c(C)cc(C)cc2C)cc1 (stereo not drawn)	–	–	–	–	–	–
O=C(CCCn1c(=S)[nH]c2ccc(Br)cc2c1=O)N1CCN(c2ccccn2)CC1	–	·	–	55.3	·	70.0
SMILES	CYP2C9 activ	CD11b adhes enh	CYP2C19 activ	CYP2C9 inh	CD11b adhes inh	CYP2C19 inh
CCc1ccc(C2N(c3ccc(OC)cc3)C(=O)C3CCCN32)cc1 (stereo not drawn)	–	–	–	76	–	–
CC(=O)NCCn1c(SCc2cc(=O)n3cc(Cl)ccc3n2)nc2ccccc2c1=O	–	–	–	–	–	–
Cc1ccc2[nH]c(=O)c(CN(Cc3ccccc3Cl)C(=O)N3CCOCC3)cc2c1	–	–	–	72	–	82
N#CCCCCN1c2cccc3cccc(c23)S1(=O)=O	4.9	–	–	–	–	85
Nc1c(C(=O)OCC2CCCO2)c2nc3ccccc3nc2n1-c1ccc2c(c1)OCCO2 (stereo not drawn)	–	–	–	59	–	54
COc1ccc2c(c1)c(C(O)CN1CCN(Cc3ccc4c(c3)OCO4)CC1)c(C)n2C (stereo not drawn)	–	–	–	–	–	–
Cc1ccc(S(=O)(=O)NCCC2(C(C)C)CCOC(C)(C)C2)cc1 (stereo not drawn)	–	–	–	–	–	–
CCOC(=O)c1c(C)[nH]c(C(=O)COC(=O)C2CC2C)c1C (stereo not drawn)	–	–	–	98.3	–	72.8
O=S1(=O)CC(O)C(N2CCC(c3ccccc3)CC2)C1 (stereo not drawn)	–	–	–	–	–	–
C=CCn1c(N)c(C(=O)NCC2CCCO2)c2nc3ccccc3nc21 (stereo not drawn)	–	–	–	–	–	–
